The values below come from PubChem BioAssay.

Sequence of PEG-3 (Q6IN02 whole entry, looked up): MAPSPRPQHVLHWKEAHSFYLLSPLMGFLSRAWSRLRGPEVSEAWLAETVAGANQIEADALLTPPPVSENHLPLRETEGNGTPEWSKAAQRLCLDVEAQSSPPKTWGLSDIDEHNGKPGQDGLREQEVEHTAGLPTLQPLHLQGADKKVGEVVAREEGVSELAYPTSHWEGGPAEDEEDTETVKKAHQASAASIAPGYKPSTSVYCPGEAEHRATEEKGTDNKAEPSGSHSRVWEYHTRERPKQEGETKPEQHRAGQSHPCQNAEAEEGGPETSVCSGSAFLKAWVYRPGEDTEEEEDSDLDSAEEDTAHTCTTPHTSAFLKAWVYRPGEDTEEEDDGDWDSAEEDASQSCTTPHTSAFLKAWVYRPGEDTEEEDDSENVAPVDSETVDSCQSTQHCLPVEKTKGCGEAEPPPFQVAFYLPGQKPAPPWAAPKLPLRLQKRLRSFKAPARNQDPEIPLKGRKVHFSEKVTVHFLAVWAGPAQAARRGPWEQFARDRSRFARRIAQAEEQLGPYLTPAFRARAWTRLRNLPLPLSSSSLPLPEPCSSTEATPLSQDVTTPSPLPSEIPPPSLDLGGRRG

This assay addresses PEG-3 (UniProt Q6IN02). Nature of the assay: inhibition of PEG-3 promoter-driven reporter – cell-based, HeLa, luciferase, CREF/GAPDH counter-screen panel, dose response (AID 624167). The conditions noted are these: CREF/GAPDH counter-screens; HeLa PEG-Prom luciferase reporter, overnight, run 2, dose range 1, at 100 µM (top of the series) unless noted.
Regarding `CC(=O)c1cccc(-c2csc3ncnc(Sc4nnnn4C)c23)c1`, the inhibition came to 100%.

As for `CCN1C/C(=C/c2ccc(N3CCOCC3)cc2)C(=O)/C(=C/c2ccc(N3CCOCC3)cc2)C1`, the inhibition is 96.4%.

`Cc1nn(-c2ccccc2)c2c1C(c1ccc([N+](=O)[O-])cc1)N1C(=N2)C(=O)Nc2ccccc21` (stereo not given): the inhibition came out at 2.44%.

`O=C(O)CN1C(=O)/C(=C\c2ccccc2OCc2ccc(Cl)cc2Cl)SC1=S`: the inhibition was found to be 99.9%.

Consider `CN(C)S(=O)(=O)c1cccc(NC(=O)CSc2nc3c(cc2C#N)C(=O)CC(C)(C)C3)c1`, for which the inhibition amounted to 60.6%.

Regarding `CCCOc1ccc(NC(=O)CC2C(=O)N(CC)C(=S)N2CCCN2CCN(Cc3ccccc3)CC2)cc1` (stereo not given), the inhibition is 101%.

Take `CCN(CC)CCCCNc1ncc2cc(-c3cc(OC)cc(OC)c3)c(NC(=O)NC(C)(C)C)nc2n1`: the inhibition is 101%.

For `CC1=C(CC[C@@H](C)CO)OC2CC3C4CCC5CC(O)CCC5(C)C4CC(=O)C3(C)C12` (stereo not given in full), the inhibition worked out at 83.2%.

As for `CCc1ccc(OCCNc2cc(N3CCNC(C)C3)ccc2[N+](=O)[O-])cc1` (stereo not given), the inhibition was 101%.

As for `CC(C)CC(N)c1csc(NC(=O)Nc2ccccc2C(C)C)n1` (stereo not given), the inhibition came out at 101%.

`O=C1CCC2S/C(=C/Nc3ccc(C(F)(F)F)cc3)C(=O)N12` (stereo not given): the inhibition amounted to 85.3%.

Turning to `CCN1CCCC1CN(Cc1cc2ccc(C)cc2[nH]c1=O)C(=S)Nc1ccc(OC)cc1` (stereo not given), the inhibition amounted to 99.5%.

Take `COc1cccc(NC(=O)Nc2cccc(C(=O)O)c2)c1`: the inhibition stood at 81.3%.

Regarding `CCCn1c(=N)n(CC(=O)c2ccc(Cl)cc2)c2ccccc21`, the inhibition worked out at 100%.

Take `Cc1c(C(=O)N2CCN(c3ccc(F)cc3)CC2)sc2ncnc(N3CCN(c4ccccn4)CC3)c12`: the inhibition was 77.6%.

Broadly, the inhibition is the relative decrease from the control value, in per cent.
